Experimental data published in PubChem BioAssay (NCI).
Compounds without any hit were thinned out: in the full panel of roughly 79,000, 15% have a hit. Values without a mark were called inactive. Activity calls are given as the source filed them. No stated cut-off is given here; in the data, active means growth inhibition above about 70%; inactive means the rest.

Experiment: NCI Yeast Anticancer Drug Screen. Data for the bub3 strain (AID 167)
Conditions: S. cerevisiae bub3 mutant strain, at 50.0 µM, stronger effect = higher value
Outline: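 In this screen, a yeast mutant lacking normal mitotic checkpoint function is challenged with compound. Relative growth versus vehicle gives the inhibition value.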

SMILES	growth inhibition
CC12CCC(/C(=C/N(O)/C=C3\C(=O)C4(C)CCC3C4(C)C)C1=O)C2(C)C	6.75%
O=C(NC(=O)c1ccc(Cl)c(Cl)c1)Nc1ccc(Cl)cc1	11.2%
CSC(=Nc1nnc(-c2ccc([N+](=O)[O-])cc2)s1)SC	-5.5%
COc1cc(C)c(OC)c(C/C=C(\C)CC2=C(CC(C)(C)O)C(=O)[C@]3(C)CCC[C@]3(C)C2)c1	16.5%
N/N=C1\CC(=O)NC(=O)N1	3.05%
CC(=O)OC1C(=O)OC(=O)C1OC(C)=O (stereo not given)	6.05%
N#Cc1cc(Cl)ccc1N=Cc1c(Cl)cccc1Cl	-6.55%
CCc1ccccc1NOC	8.45%
CSc1nc2c(c(=O)n1C)N=C(c1ccc([N+](=O)[O-])cc1)CC(c1ccccc1)N2 (stereo not given)	18.1%
O=P1(O)c2ccccc2Oc2ccccc21	-0.95%
Cn1c(N)nc2c1c(=O)[nH]c(=O)n2C	-19.4%
C/C=C(\C)C(=O)OC1CC(OC(=O)/C(C)=C/C)C2(C)C3C(=O)C=C(C)C2C3C1(C)C (stereo not given)	3.05%
O=C(O)CCCc1ccc(O)cc1	-1.15%
O=C1CC(c2ccccc2)S(=O)c2ccccc2N1 (stereo not given)	11.6%
Cc1ccc(S(=O)(=O)NN=C2CC3C4CCC5C4CC3C25)cc1 (stereo not given)	-13.5%
CCC(/C=C/c1ccccc1)=N\NC(=O)c1ccc(C)cc1	15.5%
CCCCC1CCCCC1=O (stereo not given)	-0.45%
CCC(C)C/C(C)=N\NC(N)=O (stereo not given)	-4.75%
CC(=O)Nc1ccc(/C=C(\NC(=O)c2ccccc2)C(=O)NNS(=O)(=O)c2ccc(C)cc2)cc1	-4.2%
O=[n+]1c2ccccc2n([O-])c2cn(-c3ccccc3)c(-c3ccccc3)c21	46.9%

SMILES	growth inhibition
O=C1c2ccccc2C(=O)N1/N=C1/SC(=Nc2ccccc2)C(=Nc2ccccc2)N1c1ccccc1	14.8%
CCCCCCCCCCCC(=O)OCC1OC(n2cc(F)c(=O)[nH]c2=O)C(N)C(OC(=O)CCCCCCCCCCC)C1O (stereo not given)	-34.9%
O=CC(=O)c1cccc([N+](=O)[O-])c1	-29.2%
O=C(Cc1ccccc1C(=O)O)c1ccccc1	-25.1%
CC(C)(C)/C(CC(=O)CCC(=O)Nc1ccc(Cl)cc1)=N\NC(N)=S	1.65%
CCc1ccc(/C(C#N)=C/c2ccccc2Cl)cc1	35.2%
CCOC(=O)c1cnc2ccccn2c1=O	-18%
CSC1NC(c2ccccc2)=C(C#N)C(=O)N1C1OCC(OC(C)=O)C(OC(C)=O)C1OC(C)=O (stereo not given)	3.4%
COC(=O)/C(=N\N)C(C(=O)C(=O)Nc1nc(=S)[nH][nH]1)c1nc2ccc([N+](=O)[O-])cc2[nH]c1=O (stereo not given)	29%
C(/C=C/c1csnn1)=C\c1ccccc1	2.35%
Cc1ccc(S(=O)(=O)CNC(=O)C(O)(O)C(F)(F)F)cc1	-1.9%
C=C(C)C1CCC2(C=O)CCC3(C)C(CCC4C5(C)CCC(O)C(C)(C)C5CCC43C)C12 (stereo not given)	26%
CCOC(=O)c1c(C)c(C)n2c1NC(=O)C2	-30.6%
N/N=C(\NN)c1ccccc1	0.75%
Cc1ccc(C2(O)c3ccccc3N=NN2C)cc1 (stereo not given)	14%
O=C1Nc2noc(=O)nc2NO1	-22.4%
CCCCCCCCCCCCCCCCCC(=O)c1ccc(OC)c(OC)c1	-24.4%
Cc1cccc(NS(=O)(=O)c2ccc(Cl)cc2)c1C	98.4% (active)
CCOC(=O)C1C(=S)NC(=O)C1C#N (stereo not given)	11.3%
CCC1(C#N)N=C(c2ccccc2)c2ccccc2N1C(=O)OC (stereo not given)	-35.5%

Experiment: NCI Yeast Anticancer Drug Screen. Data for the mlh1 rad18 strain (AID 175)
Conditions: S. cerevisiae mlh1 rad18 strain growth inhibition; at 50.0 µM; stronger effect = higher value
Outline: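 In this whole-cell yeast screen, a strain with altered DNA damage repair is challenged with compound, and its growth is measured against matched vehicle-treated controls.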

SMILES	growth inhibition
CC12CCC(/C(=C/N(O)/C=C3\C(=O)C4(C)CCC3C4(C)C)C1=O)C2(C)C	0.8%
O=C(NC(=O)c1ccc(Cl)c(Cl)c1)Nc1ccc(Cl)cc1	8%
CSC(=Nc1nnc(-c2ccc([N+](=O)[O-])cc2)s1)SC	-47%
COc1cc(C)c(OC)c(C/C=C(\C)CC2=C(CC(C)(C)O)C(=O)[C@]3(C)CCC[C@]3(C)C2)c1	12.4%
N/N=C1\CC(=O)NC(=O)N1	0.05%
CC(=O)OC1C(=O)OC(=O)C1OC(C)=O (stereo not given)	-3.85%
N#Cc1cc(Cl)ccc1N=Cc1c(Cl)cccc1Cl	12.8%
CCc1ccccc1NOC	9.65%
CSc1nc2c(c(=O)n1C)N=C(c1ccc([N+](=O)[O-])cc1)CC(c1ccccc1)N2 (stereo not given)	-16.2%
O=P1(O)c2ccccc2Oc2ccccc21	-44.5%
Cn1c(N)nc2c1c(=O)[nH]c(=O)n2C	21.8%
C/C=C(\C)C(=O)OC1CC(OC(=O)/C(C)=C/C)C2(C)C3C(=O)C=C(C)C2C3C1(C)C (stereo not given)	6.8%
O=C(O)CCCc1ccc(O)cc1	20.3%
O=C1CC(c2ccccc2)S(=O)c2ccccc2N1 (stereo not given)	-1.25%
Cc1ccc(S(=O)(=O)NN=C2CC3C4CCC5C4CC3C25)cc1 (stereo not given)	7.1%
CCC(/C=C/c1ccccc1)=N\NC(=O)c1ccc(C)cc1	5.25%
CCCCC1CCCCC1=O (stereo not given)	5.1%
CCC(C)C/C(C)=N\NC(N)=O (stereo not given)	6.25%
CC(=O)Nc1ccc(/C=C(\NC(=O)c2ccccc2)C(=O)NNS(=O)(=O)c2ccc(C)cc2)cc1	21.4%
O=[n+]1c2ccccc2n([O-])c2cn(-c3ccccc3)c(-c3ccccc3)c21	89.2% (active)

SMILES	growth inhibition
O=C1c2ccccc2C(=O)N1/N=C1/SC(=Nc2ccccc2)C(=Nc2ccccc2)N1c1ccccc1	20.1%
CCCCCCCCCCCC(=O)OCC1OC(n2cc(F)c(=O)[nH]c2=O)C(N)C(OC(=O)CCCCCCCCCCC)C1O (stereo not given)	-45.5%
O=CC(=O)c1cccc([N+](=O)[O-])c1	10.4%
O=C(Cc1ccccc1C(=O)O)c1ccccc1	-13.3%
CC(C)(C)/C(CC(=O)CCC(=O)Nc1ccc(Cl)cc1)=N\NC(N)=S	20.8%
CCc1ccc(/C(C#N)=C/c2ccccc2Cl)cc1	27.1%
CCOC(=O)c1cnc2ccccn2c1=O	-2.25%
CSC1NC(c2ccccc2)=C(C#N)C(=O)N1C1OCC(OC(C)=O)C(OC(C)=O)C1OC(C)=O (stereo not given)	-1.5%
COC(=O)/C(=N\N)C(C(=O)C(=O)Nc1nc(=S)[nH][nH]1)c1nc2ccc([N+](=O)[O-])cc2[nH]c1=O (stereo not given)	22.6%
C(/C=C/c1csnn1)=C\c1ccccc1	0.5%
Cc1ccc(S(=O)(=O)CNC(=O)C(O)(O)C(F)(F)F)cc1	-12.4%
C=C(C)C1CCC2(C=O)CCC3(C)C(CCC4C5(C)CCC(O)C(C)(C)C5CCC43C)C12 (stereo not given)	20.8%
CCOC(=O)c1c(C)c(C)n2c1NC(=O)C2	-13.9%
N/N=C(\NN)c1ccccc1	11.7%
Cc1ccc(C2(O)c3ccccc3N=NN2C)cc1 (stereo not given)	9.75%
O=C1Nc2noc(=O)nc2NO1	-18.5%
CCCCCCCCCCCCCCCCCC(=O)c1ccc(OC)c(OC)c1	-1.25%
Cc1cccc(NS(=O)(=O)c2ccc(Cl)cc2)c1C	98.7% (active)
CCOC(=O)C1C(=S)NC(=O)C1C#N (stereo not given)	-4.7%
CCC1(C#N)N=C(c2ccccc2)c2ccccc2N1C(=O)OC (stereo not given)	18.1%
